In the supplement of paper PMC10849652:
About 7,900 targets were measured; listed, in parts, are those with a hit and a random draw of the rest. About 0.6% of all pairs of compound and target were hits.

How the values were obtained:
Test in all cases: log2 fold change, soluble protein after heating vs DMSO (PISA); higher = thermal stabilisation; K562 cells, 10 uM, 30 min; active = over 0.2 and 3.5 SD of the protein, either way, in both replicates (recomputed)
[1] = compound: C#Cc1cccc(Nc2ncnc3cc(OCCOC)c(OCCOC)cc23)c1 [erlotinib]
Procedure, shortened: (§1)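 Soluble protein was defined as the supernatant after 21,000xg for 90 min. It came from K562 cells at 2×10^6 cells/mL given 10 μM compound for 30 min, heated in aliquots for 3 min across 48°C-58°C, pooled, and extracted in PBS with 0.5% NP-40 at 4°C, and was quantified by TMTpro 16plex LC-MS/MS with equalised channel sums. Thermal stability against control samples, from duplicates, is reported as log2 fold change.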

[2] = compound: C/C(=N\NC(=O)C1=CC(=CC=C1)S(=O)(=O)N2CCOCC2)/C3=C(C=CC(=C3)Cl)O
Procedure, shortened: as §1

[3] = compound: C1=CC(=C(C=C1Cl)C2=NC3=NC=CN=C3C(=N2)NC4=CC=NC=C4)F
Procedure, shortened: as §1

[4] = compound: C1=CC(=CC=C1C2=NC3=C(N2)C=C(C=C3)C(=O)N)OC4=CC=C(C=C4)Cl
Procedure, shortened: as §1

[5] = compound: C1=CC2=C(C=CC(=C2)/C=C\3/C(=O)NC(=NCC4=CC=CS4)S3)N=C1
Procedure, shortened: as §1

[6] = compound: C1=CC2=NC=CN=C2C=C1/C=C/3\C(=O)NC(=O)S3
Procedure, shortened: as §1

[7] = compound: C1=CC=C(C=C1)C2=NC(=C(N2)C3=CC=NC=C3)C4=CC(=C(C=C4)Cl)O
Procedure, shortened: as §1

[8] = compound: C1=CC=C2C(=C1)C3=NNC4=CC=CC(=C43)C2=O
Procedure, shortened: as §1

[9] = compound: C1CCN(C1)C(=O)NC2=CC=CC(=C2)NC3=NC=C(C(=N3)NCCC4=CN=CN4)Br
Procedure, shortened: as §1

[10] = compound: C1CN(CCC1(CC2=CC=C(C=C2)Cl)N)C3=NC=NC4=C3C=CN4
Procedure, shortened: as §1

Measured: log2 fold change

MYL12B (UniProt O14950)
inactive: [1] 0.016 | [2] 0.091 | [3] 0.02 | [4] 0.006 | [5] -0.072 | [6] -0.019 | [7] 0.157 | [8] 0.023 | [9] -0.045 | [10] 0.005

OXA1L (UniProt Q15070)
inactive: [1] -0.014 | [2] 0.029 | [3] -0.005 | [4] 0.012 | [5] 0.01 | [6] 0.021 | [7] 0.006 | [8] -0.029 | [9] 0.012 | [10] 0.043

NASP (UniProt P49321)
inactive: [1] -0.018 | [2] 0.048 | [3] 0.079 | [4] -0.018 | [5] -0.02 | [6] 0.059 | [7] -0.018 | [8] -0.004 | [9] 0.001 | [10] -0.022

OTUD6B (UniProt Q8N6M0)
Sequence of UniProt Q8N6M0 (Q8N6M0 whole entry, looked up): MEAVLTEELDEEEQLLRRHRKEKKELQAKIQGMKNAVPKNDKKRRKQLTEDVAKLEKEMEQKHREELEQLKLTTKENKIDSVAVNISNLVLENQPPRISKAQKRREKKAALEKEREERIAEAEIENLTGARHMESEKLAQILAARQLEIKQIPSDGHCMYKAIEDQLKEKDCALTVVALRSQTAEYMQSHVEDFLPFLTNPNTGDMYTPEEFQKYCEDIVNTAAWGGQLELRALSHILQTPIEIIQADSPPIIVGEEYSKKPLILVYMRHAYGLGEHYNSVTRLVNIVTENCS
inactive: [1] 0.053 | [2] 0.117 | [3] -0.103 | [4] 0.019 | [5] 0.142 | [6] 0.032 | [7] -0.001 | [8] 0.051 | [9] -0.014 | [10] -0.055

NCK1 (UniProt P16333)
inactive: [1] 0.045 | [2] 0.206 | [3] -0.066 | [4] 0 | [5] 0.179 | [6] -0.019 | [7] -0.084 | [8] 0 | [9] -0.135 | [10] -0.081

MORC2 (UniProt Q9Y6X9)
inactive: [1] 0.105 | [2] 0.033 | [3] -0.027 | [4] 0.051 | [5] 0.148 | [6] -0.097 | [8] 0.421

OSBPL3 (UniProt Q9H4L5)
Sequence of UniProt Q9H4L5 (Q9H4L5 whole entry, looked up): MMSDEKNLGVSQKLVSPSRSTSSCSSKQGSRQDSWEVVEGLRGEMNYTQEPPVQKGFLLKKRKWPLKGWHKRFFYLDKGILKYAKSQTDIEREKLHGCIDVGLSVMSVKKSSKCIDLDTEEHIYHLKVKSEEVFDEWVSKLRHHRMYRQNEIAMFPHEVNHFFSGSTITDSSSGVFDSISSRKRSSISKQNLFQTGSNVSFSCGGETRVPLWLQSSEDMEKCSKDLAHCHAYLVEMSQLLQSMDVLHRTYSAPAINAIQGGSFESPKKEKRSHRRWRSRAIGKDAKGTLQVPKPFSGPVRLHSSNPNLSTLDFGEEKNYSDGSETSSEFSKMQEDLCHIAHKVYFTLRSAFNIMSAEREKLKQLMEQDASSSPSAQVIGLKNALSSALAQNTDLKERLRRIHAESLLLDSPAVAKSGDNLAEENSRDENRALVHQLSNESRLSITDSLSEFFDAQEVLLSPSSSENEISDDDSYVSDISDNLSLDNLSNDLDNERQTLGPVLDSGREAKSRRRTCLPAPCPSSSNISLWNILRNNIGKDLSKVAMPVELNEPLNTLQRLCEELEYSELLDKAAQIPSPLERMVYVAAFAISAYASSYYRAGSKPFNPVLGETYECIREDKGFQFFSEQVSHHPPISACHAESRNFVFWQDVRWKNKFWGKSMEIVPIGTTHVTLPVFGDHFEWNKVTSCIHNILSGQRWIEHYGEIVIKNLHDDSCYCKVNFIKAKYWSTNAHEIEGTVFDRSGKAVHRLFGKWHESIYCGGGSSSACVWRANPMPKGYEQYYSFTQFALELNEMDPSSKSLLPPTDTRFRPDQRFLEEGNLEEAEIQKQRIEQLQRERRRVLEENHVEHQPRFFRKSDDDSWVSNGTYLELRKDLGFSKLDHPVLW
inactive: [2] 0.15 | [3] -0.147 | [4] 0.165 | [5] 0.094 | [7] 0.255 | [8] 0.16 | [9] -0.021 | [10] -0.078
active: [1] 1.67

OSTC (UniProt Q9NRP0)
inactive: [1] 0.021 | [2] 0.024 | [3] 0.022 | [4] 0.017 | [5] 0.004 | [6] -0.001 | [7] 0.014 | [8] 0.048 | [9] -0.041 | [10] 0.088

NUMA1 (UniProt Q14980)
inactive: [1] -0.03 | [2] -0.006 | [3] -0.109 | [4] 0.017 | [5] 0.02 | [6] 0.019 | [7] 0.031 | [8] -0.054 | [9] -0.055 | [10] -0.211

NFYB (UniProt P25208)
inactive: [1] 0.092 | [2] -0.102 | [4] -0.153 | [5] -0.047 | [6] 0.064 | [7] -0.036 | [8] -0.045 | [9] 0.01 | [10] -0.069

NAGPA (UniProt Q9UK23)
inactive: [1] 0.046 | [2] 0.023 | [3] 0.046 | [4] 0.056 | [5] 0.033 | [6] -0.018 | [8] -0.025 | [9] -0.013 | [10] 0.148

NSMCE2 (UniProt Q96MF7)
inactive: [1] -0.076 | [2] 0.012 | [3] -0.078 | [4] 0.009 | [5] 0.023 | [6] -0.096 | [7] 0.04 | [8] -0.058 | [9] -0.001 | [10] 0.008

NDUFB1 (UniProt O75438)
inactive: [1] -0.015 | [2] -0.016 | [3] 0.209 | [4] 0.053 | [5] -0.102 | [6] 0.039 | [8] 0.079 | [9] -0.05 | [10] -0.006

MIS12 (UniProt Q9H081)
inactive: [1] 0.103 | [2] 0.083 | [3] 0.012 | [4] 0.002 | [5] 0.107 | [6] 0.052 | [7] -0.063 | [8] -0.018 | [9] -0.16 | [10] -0.016

NA isoform 3 (UniProt Q4G0T1)
inactive: [1] 0.019 | [2] 0 | [4] 0.01 | [5] 0.11 | [6] -0.035 | [7] 0.014 | [8] 0.047 | [9] 0.058 | [10] 0.071

MMADHC (UniProt Q9H3L0)
inactive: [1] 0.088 | [2] -0.002 | [4] -0.034 | [5] -0.031 | [6] -0.105 | [7] -0.039 | [8] 0.073 | [9] 0.014 | [10] 0.083

MRPS12 (UniProt O15235)
inactive: [1] -0.013 | [2] 0.008 | [3] -0.13 | [4] 0.095 | [5] -0.052 | [6] 0.018 | [7] 0.099 | [8] 0.165 | [9] 0.025 | [10] -0.063

NGLY1 (UniProt Q96IV0)
inactive: [1] 0.035 | [2] -0.06 | [3] -0.036 | [4] -0.014 | [5] 0.17 | [6] 0.023 | [7] -0.001 | [8] 0.045 | [9] -0.023 | [10] -0.024

MLST8 (UniProt Q9BVC4)
Sequence of UniProt Q9BVC4 (Q9BVC4 whole entry, looked up): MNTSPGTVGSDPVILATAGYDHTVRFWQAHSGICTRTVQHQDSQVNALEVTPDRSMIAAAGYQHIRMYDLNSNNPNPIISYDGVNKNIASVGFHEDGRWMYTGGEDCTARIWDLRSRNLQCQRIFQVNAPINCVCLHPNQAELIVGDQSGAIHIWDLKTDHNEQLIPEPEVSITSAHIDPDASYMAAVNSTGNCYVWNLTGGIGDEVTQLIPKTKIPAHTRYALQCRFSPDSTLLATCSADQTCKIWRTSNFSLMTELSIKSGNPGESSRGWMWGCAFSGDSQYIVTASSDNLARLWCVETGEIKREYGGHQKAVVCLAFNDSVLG
inactive: [1] -0.021 | [2] 0.049 | [3] -0.004 | [4] 0.102 | [5] 0.116 | [6] -0.026 | [8] -0.111 | [9] -0.035 | [10] -0.105

NDUFS8 (UniProt O00217)
inactive: [1] 0.015 | [2] 0.045 | [3] 0.023 | [4] 0.033 | [5] 0.039 | [6] 0.027 | [7] 0.029 | [8] 0.007 | [9] 0.014 | [10] 0.035

NUMB (UniProt P49757)
inactive: [1] 0.016 | [2] -0.012 | [3] -0.048 | [4] 0.018 | [5] -0.001 | [6] 0.044 | [7] -0.004 | [8] -0.009 | [9] -0.087 | [10] 0.021

MSH3 (UniProt P20585)
inactive: [1] 0.009 | [2] 0.031 | [3] 0.068 | [4] 0.017 | [5] 0.017 | [6] 0.03 | [7] 0.004 | [8] -0.039 | [9] 0.008 | [10] -0.045

NDUFA4 (UniProt O00483)
inactive: [1] -0.134 | [2] 0.002 | [3] 0.258 | [4] 0.042 | [5] 0.047 | [6] 0.072 | [7] 0.038 | [8] 0.011 | [9] 0.086 | [10] -0.017

NOL11 (UniProt Q9H8H0)
Sequence of UniProt Q9H8H0 (Q9H8H0 whole entry, looked up): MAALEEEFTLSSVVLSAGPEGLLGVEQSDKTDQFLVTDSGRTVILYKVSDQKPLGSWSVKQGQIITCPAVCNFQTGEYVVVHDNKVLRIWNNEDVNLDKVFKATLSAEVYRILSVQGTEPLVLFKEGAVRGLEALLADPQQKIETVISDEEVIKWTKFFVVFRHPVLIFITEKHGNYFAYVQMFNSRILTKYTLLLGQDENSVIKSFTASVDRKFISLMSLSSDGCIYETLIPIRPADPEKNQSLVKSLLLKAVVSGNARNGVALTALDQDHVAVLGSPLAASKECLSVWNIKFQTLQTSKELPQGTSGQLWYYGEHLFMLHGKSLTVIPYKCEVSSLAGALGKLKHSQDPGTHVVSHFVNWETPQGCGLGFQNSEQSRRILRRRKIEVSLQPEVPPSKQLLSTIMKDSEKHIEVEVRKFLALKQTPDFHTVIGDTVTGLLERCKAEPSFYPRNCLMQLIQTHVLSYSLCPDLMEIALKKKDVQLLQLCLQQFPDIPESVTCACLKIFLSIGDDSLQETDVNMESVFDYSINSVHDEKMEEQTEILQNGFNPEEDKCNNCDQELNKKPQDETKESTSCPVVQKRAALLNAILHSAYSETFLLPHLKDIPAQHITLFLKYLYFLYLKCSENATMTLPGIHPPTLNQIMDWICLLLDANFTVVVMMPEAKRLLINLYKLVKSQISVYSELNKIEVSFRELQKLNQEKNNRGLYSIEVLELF
inactive: [1] -0.019 | [2] -0.065 | [3] 0.015 | [4] -0.007 | [5] -0.038 | [6] 0.042 | [7] 0.027 | [8] -0.005 | [9] -0.014 | [10] 0.079

NDUFB8 (UniProt O95169)
Sequence of UniProt O95169 (O95169 whole entry, looked up): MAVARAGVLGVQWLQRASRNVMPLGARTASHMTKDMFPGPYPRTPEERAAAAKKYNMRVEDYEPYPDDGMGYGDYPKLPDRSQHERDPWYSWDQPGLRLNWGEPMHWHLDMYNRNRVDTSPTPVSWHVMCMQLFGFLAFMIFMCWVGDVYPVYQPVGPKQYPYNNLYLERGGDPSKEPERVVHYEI
inactive: [1] -0.026 | [2] -0.047 | [3] 0.129 | [4] 0.005 | [5] 0.033 | [6] 0.087 | [7] -0.026 | [8] 0.07 | [9] -0.008 | [10] 0.06

ORC5 (UniProt O43913)
Sequence of UniProt O43913 (O43913 whole entry, looked up): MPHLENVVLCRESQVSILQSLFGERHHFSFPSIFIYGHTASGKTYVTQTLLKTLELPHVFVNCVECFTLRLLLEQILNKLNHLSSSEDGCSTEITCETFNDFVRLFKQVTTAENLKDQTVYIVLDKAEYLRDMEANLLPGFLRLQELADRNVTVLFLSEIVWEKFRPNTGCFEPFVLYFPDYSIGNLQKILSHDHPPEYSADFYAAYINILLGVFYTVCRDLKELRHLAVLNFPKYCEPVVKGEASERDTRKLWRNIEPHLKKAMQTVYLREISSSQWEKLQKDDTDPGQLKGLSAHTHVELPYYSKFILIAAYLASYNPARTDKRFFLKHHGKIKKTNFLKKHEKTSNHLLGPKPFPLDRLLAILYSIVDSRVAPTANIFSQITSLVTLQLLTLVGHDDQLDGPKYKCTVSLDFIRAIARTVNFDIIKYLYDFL
inactive: [1] 0.089 | [2] 0.177 | [4] 0.046 | [5] 0.05 | [6] 0.062 | [7] 0.031 | [8] 0.01 | [9] -0.13 | [10] -0.026

NIBAN1 (UniProt Q9BZQ8)
Sequence of UniProt Q9BZQ8 (Q9BZQ8 whole entry, looked up): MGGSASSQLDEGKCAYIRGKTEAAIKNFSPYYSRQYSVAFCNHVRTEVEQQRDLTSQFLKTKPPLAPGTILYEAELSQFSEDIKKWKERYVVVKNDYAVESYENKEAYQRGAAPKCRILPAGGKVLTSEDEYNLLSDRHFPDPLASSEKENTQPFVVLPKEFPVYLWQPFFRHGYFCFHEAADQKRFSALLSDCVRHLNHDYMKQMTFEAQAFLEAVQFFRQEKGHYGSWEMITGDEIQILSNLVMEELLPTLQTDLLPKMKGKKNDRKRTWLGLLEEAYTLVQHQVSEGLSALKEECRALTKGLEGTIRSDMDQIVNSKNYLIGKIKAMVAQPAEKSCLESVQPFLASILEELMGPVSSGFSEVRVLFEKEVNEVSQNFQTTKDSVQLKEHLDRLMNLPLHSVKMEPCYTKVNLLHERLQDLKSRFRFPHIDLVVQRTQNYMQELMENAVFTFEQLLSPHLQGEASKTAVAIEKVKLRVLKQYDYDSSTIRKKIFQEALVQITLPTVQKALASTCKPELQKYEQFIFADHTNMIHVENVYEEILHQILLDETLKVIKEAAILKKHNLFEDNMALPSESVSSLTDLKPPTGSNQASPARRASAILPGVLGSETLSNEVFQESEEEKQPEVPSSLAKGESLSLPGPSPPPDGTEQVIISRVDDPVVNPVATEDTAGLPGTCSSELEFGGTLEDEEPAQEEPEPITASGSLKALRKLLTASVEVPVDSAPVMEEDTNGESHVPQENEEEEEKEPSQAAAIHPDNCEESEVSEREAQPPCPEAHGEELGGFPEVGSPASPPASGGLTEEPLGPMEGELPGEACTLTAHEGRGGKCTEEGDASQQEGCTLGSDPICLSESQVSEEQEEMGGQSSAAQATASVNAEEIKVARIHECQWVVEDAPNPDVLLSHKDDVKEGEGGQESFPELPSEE
inactive: [1] 0.014 | [2] 0.103 | [3] -0.022 | [4] 0.017 | [5] 0.058 | [6] -0.009 | [7] -0.005 | [8] -0.047 | [9] -0.017 | [10] -0.06

MNAT1 (UniProt P51948)
inactive: [1] 0.01 | [2] 0.04 | [3] -0.066 | [4] 0.012 | [5] -0.012 | [6] 0.008 | [7] 0.002 | [8] -0.002 | [9] -0.067 | [10] -0.01

OPA1 isoform 2 (UniProt O60313)
inactive: [1] 0.041 | [2] 0.081 | [3] 0.031 | [4] -0.021 | [5] 0.07 | [6] 0.01 | [7] 0.126 | [8] 0.027 | [9] -0.006 | [10] 0.078

OGFR (UniProt Q9NZT2)
Sequence of UniProt Q9NZT2 (Q9NZT2 whole entry, looked up): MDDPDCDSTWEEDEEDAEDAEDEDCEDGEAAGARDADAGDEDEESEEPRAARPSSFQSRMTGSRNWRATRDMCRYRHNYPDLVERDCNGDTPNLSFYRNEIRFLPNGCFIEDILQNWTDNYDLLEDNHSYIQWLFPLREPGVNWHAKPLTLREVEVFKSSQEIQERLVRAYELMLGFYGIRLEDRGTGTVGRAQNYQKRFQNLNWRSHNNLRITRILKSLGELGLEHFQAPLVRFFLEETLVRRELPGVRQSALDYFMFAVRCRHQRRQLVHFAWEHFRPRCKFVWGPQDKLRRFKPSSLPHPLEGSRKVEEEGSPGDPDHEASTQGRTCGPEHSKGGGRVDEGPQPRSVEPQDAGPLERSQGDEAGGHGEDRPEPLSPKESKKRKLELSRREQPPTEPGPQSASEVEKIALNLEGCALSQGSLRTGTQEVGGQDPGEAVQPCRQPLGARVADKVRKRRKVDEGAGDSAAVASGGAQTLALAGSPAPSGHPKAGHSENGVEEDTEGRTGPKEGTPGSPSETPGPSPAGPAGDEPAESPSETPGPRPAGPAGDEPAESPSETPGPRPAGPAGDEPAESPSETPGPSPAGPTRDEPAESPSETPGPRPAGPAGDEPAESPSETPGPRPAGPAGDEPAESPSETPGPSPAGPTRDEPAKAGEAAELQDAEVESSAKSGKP
inactive: [1] 0.009 | [2] 0.207 | [3] -0.011 | [4] 0.107 | [5] 0.131 | [6] -0.157 | [7] 0.027 | [8] -0.085 | [9] 0.028 | [10] -0.132

NEK3 (UniProt P51956)
Sequence of UniProt P51956 (P51956 whole entry, looked up): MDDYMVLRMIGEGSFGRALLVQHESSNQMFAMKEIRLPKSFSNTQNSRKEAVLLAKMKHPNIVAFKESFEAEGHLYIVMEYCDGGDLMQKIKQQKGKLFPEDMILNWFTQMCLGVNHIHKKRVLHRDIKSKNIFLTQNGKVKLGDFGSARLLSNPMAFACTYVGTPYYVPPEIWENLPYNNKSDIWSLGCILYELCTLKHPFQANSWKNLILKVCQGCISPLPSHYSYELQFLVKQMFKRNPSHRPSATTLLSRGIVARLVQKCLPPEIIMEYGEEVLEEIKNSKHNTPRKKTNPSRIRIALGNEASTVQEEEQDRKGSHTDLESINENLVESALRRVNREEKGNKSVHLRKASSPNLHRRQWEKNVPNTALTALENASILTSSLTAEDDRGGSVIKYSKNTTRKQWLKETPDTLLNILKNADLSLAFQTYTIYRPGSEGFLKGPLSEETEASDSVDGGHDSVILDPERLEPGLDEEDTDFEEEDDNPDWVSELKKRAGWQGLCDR
inactive: [1] 0.003 | [2] -0.011 | [3] 0.096 | [4] 0.06 | [5] -0.063 | [7] 0.039 | [8] -0.05 | [9] -0.141 | [10] 0.103
